These results are taken from PubChem BioAssay.

Calls of active or inactive are those of the source. Unless noted, how the calls were made is not given here.

Assay [1] in a line: compound effects on lung adenocarcinoma cell viability – A549, calcein-AM fluorescence, 48 h, basal, profiling panel (AID 1162). Further: test concentration not given here. The settings on record: higher = more signal.
The nature of assay [2]: compound effects on differentiated 3T3-L1 adipocyte viability – cell-based, 3T3-L1 adipocytes, calcein-AM fluorescence, 48 h, basal, profiling panel (AID 1163). Further: test concentration not given here. The settings on record: 3T3-L1 adipocytes viability, higher = more signal.
Assay [3] is described as follows: compound effects on hepatocellular carcinoma cell viability – HepG2, calcein-AM fluorescence, 48 h, basal, profiling panel (AID 1164). Further: test concentration not given here. Conditions: higher = more signal.
Assay [4] is described as follows: compound effects on multiple myeloma cell viability – MM1S, calcein-AM fluorescence, 48 h, basal, profiling panel (AID 1165).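 Further: viability of MM1S multiple myeloma cells under basal unstimulated conditions; test concentration not given here.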 The settings on record: higher = more signal.
Assay [5] can be described thus: calcein-AM signal in unstimulated myeloma cells – cell-based, calcein-AM fluorescence, 48 h, PK04 Diversity Set, profiling panel (AID 1166).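 Further: cells grown under basal conditions without added stimulus; test concentration not given here.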 The settings on record: RPMI8226 myeloma viability, higher = more signal.
Assay [6] is described as follows: JC-1 mitochondrial signal, unstimulated HepG2 cells – cell-based, JC-1 fluorescence, 24 h, 100 nL compound, profiling panel (AID 1167). Further: test concentration not given here. The settings on record: HepG2 mitochondrial potential, higher = more signal.
The nature of assay [7]: JC-1 mitochondrial signal, unstimulated adipocytes – cell-based, JC-1 fluorescence, 3T3-L1 adipocytes, 24 h, 100 nL compound, profiling panel (AID 1168). Further: test concentration not given here. Conditions: JC-1 mitochondrial fluorescence, higher = more signal, called active from +8 up or from −8 down.
Assay [8] can be described thus: JC-1 mitochondrial signal, unstimulated myeloma cells – cell-based, JC-1 fluorescence, RPMI8226, 24 h, 100 nL compound, profiling panel (AID 1169). Further: test concentration not given here. The settings on record: JC-1 mitochondrial potential fluorescence, higher = more signal.
A short description of assay [9]: JC-1 mitochondrial signal, unstimulated MM1S myeloma – cell-based, JC-1 fluorescence, 24 h, 100 nL compound, profiling panel (AID 1170). Further: test concentration not given here. The settings on record: MM1S mitochondrial potential, higher = more signal.
The nature of assay [10]: resazurin metabolic signal in A549 cells – cell-based, resazurin fluorescence, 24 h, PK04 Diversity Set, profiling panel (AID 1171). Further: test concentration not given here. The settings on record: A549 viability, higher = more signal, called active from +8 up or from −8 down. Background: Resazurin is reduced to fluorescent resorufin, in cell work by metabolically active cells.
Assay [11] in a line: resazurin metabolic signal in HepG2 cells – cell-based, resazurin fluorescence, 24 h, PK04 Diversity Set, profiling panel (AID 1172). Further: test concentration not given here. The settings on record: HepG2 viability, higher = more signal.
Assay [12] can be described thus: budding yeast growth changes without added modifier – OD600, strain BY4716, 24 h, basal condition, primary screen (AID 1173). The settings on record: S. cerevisiae BY4716 growth, OD600, 24 h; higher = more signal, called active from +8 up or from −8 down.
Assay [13] can be described thus: viability profiling in MM1S myeloma cells – cell-based, resazurin fluorescence, basal, 24 h, PK04 Diversity Set, profiling panel (AID 1174). Further: test concentration not given here. Conditions: higher = more signal, called active from +8 up or from −8 down.
The target in assay [14] is Dihydroorotate dehydrogenase (quinone), mitochondrial (Plasmodium falciparum (isolate 3D7)) (UniProt Q08210). Briefly: inhibition of P. falciparum DHODH – biochemical, C-terminal His tag, absorbance 600 nm, primary screen (AID 1175).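 Further: recombinant parasite enzyme with a five histidine tag at its C terminus; test concentration not given here.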 The settings on record: PfDHODH enzyme, DCIP absorbance 600 nm; higher = more signal, called active from +8 up or from −8 down.
Assay [15] in a line: inhibition of PAO1 biofilm formation – strain PAO1, LB-PBS medium, absorbance 600 nm, primary screen (AID 1176). Further: test concentration not given here. Conditions: P. aeruginosa PAO1 growth/biofilm, A600, 12 h; higher = more signal.
Assay [16] is described as follows: growth modulation of vineyard yeast isolate – strain RM11-1a, OD600, basal, 24 h, primary screen (AID 1177).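 Further: cultures grown under basal conditions with no added stressor; test concentration not given here.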 The settings on record: S. cerevisiae RM11-1a growth, OD600, 24 h; higher = more signal, called active from +8 up or from −8 down.
The nature of assay [17]: growth of efflux-deficient E. coli DRC39 – strain DRC39, OD650, 24 h, E. coli filamentation inducers, primary screen (AID 1178).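 Further: growth measured as culture turbidity by optical density at 650 nm; test concentration not given here.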 The settings on record: E. coli DRC39 acrAB, higher = more signal, called active from +8 up or from −8 down.
Assay [18] in a line: growth of efflux-deficient E. coli DRC39 – strain DRC39, OD650, 48 h, E. coli filamentation inducers, primary screen (AID 1179).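 Further: screen aims at cell division blockers that make cells filament.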 The settings on record: E. coli DRC39 delta-acrAB growth, higher = more signal, called active from +8 up or from −8 down.
Assay [19] is described as follows: viability profiling in RPMI8226 myeloma cells – cell-based, resazurin fluorescence, basal, 24 h, PK04 Diversity Set, profiling panel (AID 1180).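 Further: RPMI8826 multiple myeloma cell line at 5000 cells per well; test concentration not given here.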 The settings on record: higher = more signal.
For assay [20], the target named is E3 ubiquitin-protein ligase XIAP (Homo sapiens) (UniProt P98170). Briefly: small molecules binding XIAP protein – biophysical, small-molecule microarray, fluorescence 635 nm, primary screen (AID 1181).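 Further: score merges 667 nm emission and signal to noise over triplicate slides.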 The settings on record: higher = more signal.
E3 ubiquitin-protein ligase XIAP (Homo sapiens), sequence (P98170 whole entry, looked up): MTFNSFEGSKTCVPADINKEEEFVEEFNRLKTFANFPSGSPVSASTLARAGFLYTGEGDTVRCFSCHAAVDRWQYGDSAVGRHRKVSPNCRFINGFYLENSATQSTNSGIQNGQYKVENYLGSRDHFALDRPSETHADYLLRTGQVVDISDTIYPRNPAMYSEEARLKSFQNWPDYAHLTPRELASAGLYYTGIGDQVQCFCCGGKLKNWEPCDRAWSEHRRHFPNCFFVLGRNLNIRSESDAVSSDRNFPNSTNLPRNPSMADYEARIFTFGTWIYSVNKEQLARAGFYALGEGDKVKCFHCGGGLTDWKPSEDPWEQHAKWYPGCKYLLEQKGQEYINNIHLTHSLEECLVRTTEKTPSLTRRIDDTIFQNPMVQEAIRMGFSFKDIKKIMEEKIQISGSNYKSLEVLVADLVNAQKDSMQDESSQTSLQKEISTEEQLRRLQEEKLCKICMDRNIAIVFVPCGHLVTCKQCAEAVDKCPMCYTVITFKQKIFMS

Dihydroorotate dehydrogenase (quinone), mitochondrial (Plasmodium falciparum (isolate 3D7)), sequence (Q08210 whole entry, looked up): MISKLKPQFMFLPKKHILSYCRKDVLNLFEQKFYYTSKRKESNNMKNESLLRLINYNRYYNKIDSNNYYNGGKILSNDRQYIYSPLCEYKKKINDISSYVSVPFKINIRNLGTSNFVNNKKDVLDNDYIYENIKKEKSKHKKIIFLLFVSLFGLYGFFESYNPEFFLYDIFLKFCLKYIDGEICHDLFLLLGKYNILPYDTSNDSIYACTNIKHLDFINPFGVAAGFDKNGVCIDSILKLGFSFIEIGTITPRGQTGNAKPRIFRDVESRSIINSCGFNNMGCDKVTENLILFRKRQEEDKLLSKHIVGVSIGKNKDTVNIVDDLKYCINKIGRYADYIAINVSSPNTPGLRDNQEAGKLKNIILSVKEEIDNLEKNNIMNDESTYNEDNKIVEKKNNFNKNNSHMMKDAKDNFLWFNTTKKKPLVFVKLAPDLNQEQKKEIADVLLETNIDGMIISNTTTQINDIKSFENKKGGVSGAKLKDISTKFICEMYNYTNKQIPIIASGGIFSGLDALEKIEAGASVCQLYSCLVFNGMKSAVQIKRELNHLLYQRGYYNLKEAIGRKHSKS

In the case of `O=C1OCCC=C[C@H]2OC34C=CCN(Cc5ccccc5)C(=O)[C@H]3N(CCCO)C(=O)[C@@H]4C12` (stereo not given in full), the z-score in assay [1] is 0.577; in assay [2], 1.66; in [3] it was -1.04; in [4], 0.0832; in [5], -0.0189; in assay [6], 0.161. Further, the z-score in assay [7] was -0.282 (inactive); in [8] it was 0.798; in assay [9], -0.559; in assay [10], 0.233 (inactive); in assay [11] it was 0.35; in [12] it was -0.625 (inactive). In addition, the z-score in [13] is 1.33 (inactive); in assay [15], 0.152 (inactive); in assay [16], -0.0921 (inactive); in assay [17], -0.638 (inactive); in assay [18], 0.129 (inactive); in assay [19] it was 0.165. For the same compound, the composite z-score was -1.01 (inactive) in assay [14] and -0.0116 in assay [20].

In the case of `C=C(CCCC)C(=O)CC[C@H](OC(=O)c1cccnc1)c1cccc(OCCO)c1`, the z-score in assay [1] was 0.952; in assay [2], 0.136; in assay [3] it was 0.316; in assay [4] it was -3.35; in assay [5], -2.66; in assay [6], 1.39. For the same compound, the z-score is 0.139 (inactive) in assay [7]; -0.726 in assay [8]; -0.592 in assay [9]; 0.358 (inactive) in [10]; -0.53 in assay [11]; 0.704 (inactive) in [12]. Further, the z-score in [13] is -1.29 (inactive); in assay [15], -0.21 (inactive); in assay [16], 1.7 (inactive); in assay [17], 0.477 (inactive); in assay [18] it was 0.262 (inactive); in assay [19], -2.01. In addition, the composite z-score was -0.455 (inactive) in assay [14] and -0.0582 in assay [20].

Consider `CC(C)(C)N1CC=CC23O[C@@H]4/C=C\CCCOC(=O)C4[C@H]2C(=O)N(CCO)[C@@H]3C1=O` (stereo not given in full), for which the z-score is -0.612 in assay [1]; 1.15 in [2]; -0.664 in assay [3]; 0.889 in assay [4]; -0.689 in [5]; -0.388 in assay [6]. Besides, the z-score in [7] is -0.79 (inactive); in [8], -0.0669; in [9] it was 1.11; in assay [10] it was -0.876 (inactive); in assay [11], -0.636; in assay [12] it was 0.0998 (inactive). The z-score in assay [13] is -0.0023 (inactive); in assay [15], 0.18 (inactive); in [16] it was 0.338 (inactive); in [17], -0.599 (inactive); in assay [18] it was -0.814 (inactive); in [19], -0.053. The figures for the composite z-score in assay [14] and in assay [20] were -0.252 (inactive) and -0.142, respectively.

Turning to `C=C[C@@H](COC(C)=O)N(Cc1ccccc1[N+](=O)[O-])S(=O)(=O)c1ccc(Br)cc1`, the z-score in [1] was 1.8; in assay [2] it was 0.425; in [3], -0.491; in [4], -0.531; in assay [5] it was 0.0618; in [6], -0.464. For the same compound, the z-score in assay [7] was -0.34 (inactive); in assay [8], -0.872; in assay [9], -0.189; in assay [10] it was -1.61 (inactive); in [11], -0.798; in assay [12] it was -2.24 (inactive). Also, the z-score was -0.504 (inactive) in [13]; -0.0963 (inactive) in [15]; -2.34 (inactive) in [16]; 1.47 (inactive) in [17]; 0.911 (inactive) in assay [18]; 0.0192 in assay [19]. Moreover, the figures for the composite z-score in assay [14] and in assay [20] were -2.79 (inactive) and 0.183, respectively.

With `CC(C)c1ccc(NN2C(C(O)c3cccc(O)c3)C=CC3C(=O)N(c4ccccc4)C(=O)C32)cc1` (stereo not given), the z-score was -1.09 in [1]; -0.35 in assay [2]; -0.753 in [3]; -0.26 in [4]; -0.237 in [5]; -1.85 in [6]. For the same compound, the z-score is -0.948 (inactive) in assay [7]; -0.554 in assay [8]; -0.749 in [9]; 0.403 (inactive) in assay [10]; -0.546 in assay [11]; -0.914 (inactive) in assay [12]. Also, the z-score in assay [13] was -0.501 (inactive); in assay [15], 0.186 (inactive); in assay [16], 1.63 (inactive); in assay [17], -0.0564 (inactive); in assay [18] it was -0.063 (inactive); in assay [19], -0.111. Moreover, the composite z-score in assay [14] was 0.523 (inactive); in [20] it was 0.42.

For `CN(C)CCCNC(=O)[C@@]1(Cc2ccccc2I)c2ccccc2C(=O)N(Cc2ccccc2C(F)(F)F)[C@H]1c1ccc(CO)cc1`, the z-score is -2.7 in assay [1]; -0.469 in assay [2]; -5.13 in assay [3]; -3.8 in [4]; -4.33 in assay [5]; -1.04 in [6]. The z-score in [7] was 0.64 (inactive); in assay [8], -0.98; in assay [9] it was -2.43; in assay [10], -5.93 (inactive); in [11], -6.04; in assay [12], -6.8 (inactive). For the same compound, the z-score in [13] was -7.53 (inactive); in assay [15] it was 0.0993 (inactive); in [16] it was 0.653 (inactive); in assay [17] it was -0.299 (inactive); in assay [18], 0.247 (inactive); in assay [19] it was -4.01. Also, the composite z-score in [14] is 0.35 (inactive); in assay [20], -0.288.

For `CCN(CC)c1ccc(N2CC=CC34O[C@@H]5C=CCCOC(=O)C5[C@H]3C(=O)N(CCCCCO)[C@@H]4C2=O)cc1` (stereo not given in full), the z-score in assay [1] was 1.69; in assay [2], 0.132; in [3], 1.08; in [4] it was 1.39; in assay [5], -0.0513; in assay [6] it was 1.65. For the same compound, the z-score in assay [7] was 1.27 (inactive); in assay [8] it was 0.589; in assay [9], 0.84; in [10] it was 1.62 (inactive); in assay [11] it was 1.72; in assay [12] it was -0.8 (inactive). In addition, the z-score in assay [13] is 0.974 (inactive); in assay [15], 0.165 (inactive); in [16], -0.866 (inactive); in assay [17], 2.21 (inactive); in assay [18] it was 2.23 (inactive); in [19] it was 1.16. Further, the composite z-score in [14] was -0.644 (inactive); in assay [20], 0.354.

For the compound `[N-]=[N+]=NCc1ccccc1C[C@]1(C(=O)O)N=C(c2ccc(OCCCO)cc2)O[C@H]1c1ccccc1CN=[N+]=[N-]`, the z-score in [1] is -0.437; in assay [2] it was 0.368; in assay [3], -0.302; in [4], -0.966; in assay [5], -1.53; in assay [6], -2.38. Further, the z-score in assay [7] is -1.4 (inactive); in assay [8], -0.789; in assay [9] it was 0.432; in assay [10], 1.17 (inactive); in assay [11] it was 0.924; in assay [12], -3.5 (inactive). Further, the z-score in assay [13] is 0.349 (inactive); in [15], 0.563 (inactive); in assay [16] it was -1.05 (inactive); in assay [17], 0.279 (inactive); in [18] it was -0.717 (inactive); in assay [19], -0.0479. Further, the composite z-score in assay [14] is -2.16 (inactive); in assay [20] it was -0.139.
